The text below walks through data of PubChem BioAssay (Tox21).

Several values for one entry are separate records, joined by “and”; a condition that tells them apart may be missing. Equal values may be shown once. Values without a mark were called inactive. Activity calls are given as the source filed them. Unless noted, calls follow the shape of the dose curve; as a rule, active = well fitted curve in the direction sought with a large enough effect in the repeat runs; inconclusive = weak or mixed curves; inactive = no such curve, though single readings can be large; an effect the other way counts as inactive or inconclusive.

The nature of test [1]: qHTS assay to identify small molecule antagonists of the thyroid receptor (TR) signaling pathway - cell viability counter screen (AID 743064). Also: nearly all actives have a fitted effect of over 50% in size. Also: potency is read from the fitted curve at half-maximal effect. The essentials: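 GH3.TRE-Luc rat pituitary cells dosed after 4 hr plating, co-stimulated with T3 at 1 nM final, incubated 23.5 h at 37 C. Viability measured in the same wells by CellTiter-Fluor fluorescence after 30 min further at 37 C.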

Test [2] can be described thus: qHTS assay to identify small molecule antagonists of the thyroid receptor (TR) signaling pathway (AID 743065). Also: nearly all actives have a fitted effect of over 55% in size. Also: potency is read from the fitted curve at half-maximal effect. As to activity, negative = inhibition: series mostly up to about 70 µM. The essentials: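 GH3.TRE-Luc rat pituitary cells carrying two TR response elements driving luciferase were plated for 4 h, given compound plus 1 nM T3 (final), and incubated 23.5 h at 37 C. ONE-Glo luminescence measured reporter inhibition; CellTiter-Fluor fluorescence tracked cytotoxicity.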
(qHTS replaces the single test concentration by a dilution series.)

Test [3] concerns thyroid hormone receptor (rat, GH3 cells). In words: qHTS assay to identify small molecule agonists of the thyroid receptor (TR) signaling pathway (AID 743066; calls by dose curve).
Test [4] concerns the target Estrogen receptor (Homo sapiens) (UniProt P03372). Put plainly: qHTS assay to identify small molecule antagonists of the estrogen receptor alpha (ER-alpha) signaling pathway (AID 743069; active = well fitted curve in the direction sought with a large enough effect in the signal ratio in the repeat runs, not every such curve was filed as active; inconclusive = weak or mixed curves, or effect the other way; inactive = no such curve, though single readings can be large or run the other way; the % refers to the signal ratio; also: potency is read from the fitted curve at half-maximal effect). The essentials:
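HEK293 cells stably carrying an ER-alpha-UAS-bla beta-lactamase reporter were pre-cultured overnight in 2% charcoal-stripped FBS medium. Test compounds in DMSO were added together with 17beta-estradiol for 18 hr at 37C. Read-out was fluorescence after 2 hr with LiveBLAzer B/G FRET substrate at room temperature.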

Test [5] can be described thus: qHTS assay to identify small molecule antagonists of the estrogen receptor alpha (ER-alpha) signaling pathway - cell viability counter screen (AID 743074; calls by dose curve; also: nearly all actives have a fitted effect of over 45% in size).
The target of test [6] is Estrogen receptor (Homo sapiens) (UniProt P03372). Put plainly: qHTS assay to identify small molecule agonists of the estrogen receptor alpha (ER-alpha) signaling pathway (AID 743075; calls by dose curve).
Test [7] has the same target. Put plainly: qHTS assay to identify small molecule agonists of the estrogen receptor alpha (ER-alpha) signaling pathway using the BG1 cell line (AID 743079). Also: nearly all actives have a fitted effect of over 20% in size. Also: potency is read from the fitted curve at half-maximal effect.
The nature of test [8]: qHTS assay to identify small molecule antagonists of the estrogen receptor alpha (ER-alpha) signaling pathway using the BG1 cell line - cell viability counter screen (AID 743081).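 Also: compound given together with 17beta-estradiol as the ER stimulus; nearly all actives have a fitted effect of over 45% in size.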 Also: potency is read from the fitted curve at half-maximal effect. As to activity change, negative = cytotoxicity: series mostly up to about 70 µM.
For the next test, the target named is Aromatase (Homo sapiens) (UniProt P11511). In words: qHTS assay to identify aromatase inhibitors (AID 743083). Also: nearly all actives have a fitted effect of over 55% in size. Also: potency is read from the fitted curve at half-maximal effect. As to activity, negative = inhibition: series mostly up to about 70 µM.
The nature of test [9]: qHTS assay to identify small molecule antagonists of the estrogen receptor alpha (ER-alpha) signaling pathway using the BG1 cell line (AID 743080; calls by dose curve;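 also: BG1 cells stimulated with 17beta-estradiol alongside compound; nearly all actives have a fitted effect of over 25% in size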; also: potency is read from the fitted curve at half-maximal effect; as to activity change, negative = inhibition: series mostly up to about 70 µM). A digest of the protocol:
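BG1-Luc-4E2 cells (endogenous full-length ER-alpha, stable 4×ERE-luciferase) were starved 5 days in phenol-red-free medium with 10% charcoal-stripped FBS, plated 24 h, then given compound plus 17beta-estradiol for 21.5 h at 37 C; ONE-Glo luminescence read after 30 min.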
% is scaled to controls: 0 for no effect and ±100 for the full control effect.

Sequence of Estrogen receptor (Homo sapiens) (P03372 whole entry, looked up): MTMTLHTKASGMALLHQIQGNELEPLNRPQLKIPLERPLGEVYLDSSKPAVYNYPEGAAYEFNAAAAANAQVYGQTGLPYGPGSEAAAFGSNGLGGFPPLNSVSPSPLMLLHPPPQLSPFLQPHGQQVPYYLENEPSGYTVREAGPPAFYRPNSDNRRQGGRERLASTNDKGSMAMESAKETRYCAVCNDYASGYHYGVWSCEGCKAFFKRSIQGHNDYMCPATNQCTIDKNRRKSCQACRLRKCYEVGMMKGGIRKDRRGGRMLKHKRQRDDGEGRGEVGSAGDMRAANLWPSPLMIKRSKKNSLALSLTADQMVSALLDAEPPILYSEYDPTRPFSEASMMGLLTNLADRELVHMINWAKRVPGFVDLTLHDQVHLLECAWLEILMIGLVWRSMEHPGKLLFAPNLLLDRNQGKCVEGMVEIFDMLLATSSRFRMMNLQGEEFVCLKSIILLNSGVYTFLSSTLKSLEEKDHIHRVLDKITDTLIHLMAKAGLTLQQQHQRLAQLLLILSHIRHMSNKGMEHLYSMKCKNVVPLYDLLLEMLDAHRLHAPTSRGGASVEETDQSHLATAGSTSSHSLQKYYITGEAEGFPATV
Sequence of Aromatase (Homo sapiens) (P11511 whole entry, looked up): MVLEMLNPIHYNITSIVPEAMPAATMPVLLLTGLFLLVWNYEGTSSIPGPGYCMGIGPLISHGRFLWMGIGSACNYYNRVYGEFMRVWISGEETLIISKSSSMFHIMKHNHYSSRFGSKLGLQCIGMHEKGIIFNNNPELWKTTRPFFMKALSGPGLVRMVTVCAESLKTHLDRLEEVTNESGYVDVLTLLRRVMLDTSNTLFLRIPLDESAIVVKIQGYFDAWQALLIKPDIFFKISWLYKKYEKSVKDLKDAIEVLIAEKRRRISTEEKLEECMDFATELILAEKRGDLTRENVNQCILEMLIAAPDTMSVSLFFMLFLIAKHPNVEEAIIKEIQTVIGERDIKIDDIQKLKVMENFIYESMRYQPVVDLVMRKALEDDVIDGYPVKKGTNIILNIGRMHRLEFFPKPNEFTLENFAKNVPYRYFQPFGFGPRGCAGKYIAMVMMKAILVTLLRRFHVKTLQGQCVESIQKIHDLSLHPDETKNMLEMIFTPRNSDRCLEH

For the molecule `CCC(=O)O[C@]1(C(=O)CCl)[C@@H](C)C[C@H]2[C@@H]3CCC4=CC(=O)C=C[C@]4(C)[C@@]3(F)[C@@H](O)C[C@@]21C`, the Potency entry in test [1], in test [2], in test [3], in test [4], in test [5] and in test [6] was “inactive” in each case. For the same molecule, the Potency result (in test [7]; in test [8]; in the test with Aromatase (Homo sapiens)) was “inactive” each time.

On to `O=C1OC(CN2CCOCC2)CN1/N=C/c1ccc([N+](=O)[O-])o1` (stereo unspecified), for which the Potency entry in [1], in test [2], in test [3], in test [4], in [5] and in test [6] was “inactive” throughout. In addition, the Potency result (in test [7]; in [9]; in [8]; with Aromatase (Homo sapiens)) was “inactive” each time.

Turning to `CC(CSC(=O)c1ccccc1)C(=O)N1C[C@@H](Sc2ccccc2)C[C@H]1C(=O)O` (stereo partly specified), the Potency entry in test [1], in [2], in test [3], in test [4], in test [5] and in test [6] was “inactive” each time. For the same molecule, the Potency result (in test [7]; in test [9]; in test [8]; with Aromatase (Homo sapiens)) was “inactive” in each case.

As for `CCCCNc1ccc(C(=O)OCCOCCOCCOCCOCCOCCOCCOCCOCCOC)cc1`, the Potency result in test [1], in [2], in test [3], in [4], in test [5] and in test [6] was “inactive” throughout. Besides, the Potency entry (in test [7]; in test [8]; in the test with Aromatase (Homo sapiens)) was “inactive” each time.

With `OC[C@H]1O[C@@H](OCCc2ccc(O)cc2)[C@H](O)[C@@H](O)[C@@H]1O`, the Potency entry in test [1], in test [2], in test [3], in test [4], in [6] and in test [7] was “inactive” in each case. The Potency entry (in [9]; in test [8]; in the test with Aromatase (Homo sapiens)) was “inactive” each time.

On to `CCCCC(CC)CN1C(=O)C2C3C=CC(C3)C2C1=O` (stereo unspecified), for which the Potency is 54.5 µM (active) in test [1] and 48.6 µM (active) in test [2]. Also, the Potency result in test [3], in test [5], in test [6], in [7], in [9] and in test [8] was “inactive” in each case.

In the case of `O=S(=O)(Oc1ccc(Cl)cc1)c1ccccc1`, the Potency result in test [1], in [2], in test [3], in [4], in test [5] and in test [6] was “inactive” throughout. Further, the Potency entry (in test [9]; in [8]; in the test with Aromatase (Homo sapiens)) was “inactive” each time.

For `N=c1ccn2c(n1)O[C@H]1[C@H](O)[C@@H](CO)O[C@H]12`, the Potency in test [1] is 0.531 µM (active); in [2] it was 531 nM (active) and 545 nM (active). Also, the Potency result in test [3], in test [4], in test [5], in [6], in test [7] and in test [9] was “inactive” in each case. In addition, the Potency result (in [8]; with Aromatase (Homo sapiens)) was “inactive” each time.

For the molecule `CCc1cc(C2=C(C(=O)O)N(c3ccccc3C(F)(F)F)S(=O)(=O)c3ccccc32)cc2c1OCO2`, the Potency in test [1] is 2.41 µM (active). Also, the Potency result in test [2], in test [3] and in test [5] was “inactive” in each case.

On to `NCC(=O)O`, for which the Potency entry in test [1], in [2], in test [3], in test [4], in test [6] and in test [7] was “inactive” each time. In addition, the Potency entry (in test [9]; in [8]; in the test with Aromatase (Homo sapiens)) was “inactive” throughout.

Turning to `CC(C)(C)Cl`, the Potency result in test [1], in test [2], in test [3], in test [4], in test [6] and in test [9] was “inactive” each time. The Potency entry (in [8]; with Aromatase (Homo sapiens)) was “inactive” throughout. Further, in test [7], the Potency is 64.4 µM (active).

`C=CC(=O)OCCOCCOCCOCCOC(=O)C=C`: the Potency in test [1] was 15.4 µM (active) and 17.1 µM (active); in [2], 15.4 µM (active) and 27.1 µM (active); in test [4], 62 µM [inconclusive] (active) and 61.1 µM [inconclusive] (active); in test [8] it was 61.4 µM (active); with Aromatase (Homo sapiens), 15.4 µM (active) and 17.1 µM (active). Besides, the Potency entry in [3], in test [5] and in test [6] was “inactive” each time.

Consider `c1cc(CCCc2ccncc2)ccn1`, for which the Potency entry in [1], in test [2], in test [3], in test [4], in test [5] and in [6] was “inactive” each time. The Potency entry in test [7], in [9] and in test [8] was “inactive” in each case. The Potency in the test with Aromatase (Homo sapiens) is 13.7 µM (active).

In the case of `CCCCCC[C@@H](O)C/C=C\CCCCCCCC(=O)OC`, the Potency result in test [1], in test [2], in test [3], in test [5], in test [6] and in [7] was “inactive” each time. Besides, the Potency entry (in [9]; in test [8]; in the test with Aromatase (Homo sapiens)) was “inactive” throughout.

Consider `CCO[C@H](Cc1ccc(OCCc2ccc(OS(C)(=O)=O)cc2)cc1)C(=O)O`, for which the Potency result in [1], in [2], in [3], in test [4], in [6] and in [7] was “inactive” each time. Further, the Potency entry (in [9]; in test [8]; with Aromatase (Homo sapiens)) was “inactive” in each case.

For `Brc1c2ccccc2c(Br)c2ccccc12`, the activity change, negative = cytotoxic in test [1] was 6.61% [at 8.44 µM]. Also, the activity, negative = inhibition in test [2] was 5.77% [at 8.44 µM]; in test [4], 17% [at 6.71 µM]. The results for the activation in test [3] and in test [7] were 0.426% [at 8.08 µM] and -3.1% [at 8.47 µM], respectively. For the same molecule, the activity, negative = cytotoxicity in test [5] is 9.03% [at 6.72 µM]. For the same molecule, in test [9], the activity change, negative = inhibition was -5.5% [at 8.47 µM]. In [8], the activity change, negative = cytotoxicity is 5.65% [at 8.47 µM].

Take `NC(N)=NCCC[C@H](N)C(=O)O`: the Potency result in test [1], in [2], in test [3], in test [4], in test [5] and in test [6] was “inactive” throughout. Besides, the Potency result (in test [7]; in [9]; in test [8]; in the test with Aromatase (Homo sapiens)) was “inactive” in each case.

Consider `CCN(CC)CCNC(=O)c1cc(Br)c(N)cc1OC`, for which the Potency entry in test [1], in [2], in test [3], in test [4], in [5] and in test [6] was “inactive” each time. Further, the Potency result (in test [7]; in [9]; in [8]; with Aromatase (Homo sapiens)) was “inactive” throughout.

Consider `Cc1oc2c(NC(=O)c3c(Cl)cccc3Cl)cccc2c1C(C)(C)O`, for which the results for the Potency in test [1], in [2] and in test [4] were 24.3 µM (active), 7.7 µM (active) and 43.6 µM [inhibitor] (active), respectively. Also, the Potency entry in test [3], in test [6] and in test [8] was “inactive” each time.

Turning to `C=C(C)C(=O)OCCOCC`, the Potency result in test [1], in [2], in test [3], in [4], in test [5] and in test [6] was “inactive” each time. The Potency entry (in [7]; in [9]; in [8]; with Aromatase (Homo sapiens)) was “inactive” throughout.

Take `O=C(OCCc1ccccc1)c1ccccc1`: the Potency result in test [1], in [2], in test [3], in test [4], in [6] and in test [8] was “inactive” throughout. The Potency result with Aromatase (Homo sapiens) was “inactive”. Further, in [7], the Potency is 24.3 µM (active).

Regarding `C[N+](C)(C)CCOC(=O)CCC(=O)OCC[N+](C)(C)C`, the Potency entry in [1], in test [2], in [3], in test [4], in [5] and in [6] was “inactive” each time. The Potency entry (in [7]; in [9]; in test [8]; with Aromatase (Homo sapiens)) was “inactive” each time.

Take `CCOC(=O)Cc1cccc2ccccc12`: the Potency entry in test [1], in test [2], in [3], in test [5], in test [6] and in [7] was “inactive” throughout. Further, the Potency entry (in test [9]; in [8]; with Aromatase (Homo sapiens)) was “inactive” in each case.

Consider `CCOc1ccc(O)cc1`, for which the Potency entry in [1], in test [2], in [3], in [5], in [6] and in [7] was “inactive” throughout. Further, the Potency entry (in test [9]; in [8]; in the test with Aromatase (Homo sapiens)) was “inactive” throughout.

In the case of `Cn1c(=O)cc(Oc2ccc(F)cc2F)c2cnc(NCC(C)(C)O)nc21`, the Potency result in test [1], in [2], in test [3], in test [4], in test [5] and in test [6] was “inactive” throughout. Further, the Potency entry (in test [8]; with Aromatase (Homo sapiens)) was “inactive” each time. Moreover, in [9], the Potency is 19.3 µM (active).
